Measurements reported in PubChem BioAssay AID686921 (National Center for Advancing Translational Sciences (NCATS), 2013).
Active and inactive are the calls of the source. Calls follow the shape of the dose curve; as a rule, active = well fitted curve in the direction sought with a large enough effect; inconclusive = small, poorly fitted or top-dose-only effect, or another doubt; inactive = no such curve, though single readings can be large or run the other way.

assay: qHTS screen for inhibitors of ELG1-dependent DNA repair in human embryonic kidney (HEK293T) cells expressing luciferase-tagged ELG1: 5FU Viability Assay for probe SAR; conditions: HEK293T ELG1-luc, CellTiter-Glo viability, 16 h; series mostly up to 46.1 µM
Excerpt: Cancer cells divide rapidly compared to normal cells in the body. During cell division, cancer cells need to duplicate their genome by DNA replication. The failure of genome duplication leads to cancer cells' death. Therefore, inhibitors of DNA replication could specifically kill cancer cells. Based on this concept, many chemotherapeutic agents were developed and have been used to treat cancer patients. However, there are a limited number of agents available in the clinical setting, and some of those that do exist have low efficacy and severe side effects. Therefore, if we can find the compounds that effectively block DNA replication either by directly damaging DNA or by inhibiting other cellular mechanisms, the options for cancer treatment will be broadened. With this in mind, we developed a quantitative high-throughput ELG1-luciferase reporter gene assay. Small molecules that specifically block ELG1 function in response to DNA damage can be identified by monitoring the suppression of luciferase activity. Since ELG1 defines a pathway for repairing DNA damage, agents blocking ELG1 function can be used to sensitize cancer cells to chemotherapeutic agents whose mechanism of action involves the induction of DNA damage. Cytotoxicity of the active compounds in the ELG1 qHTS assay (AID 493107) was assessed using the CellTiter-Glo Luminescent Cell Viability Assay kit (Promega, USA). CellTiter-Glo measures the intracellular ATP present in metabolically active cells using Ultra-Glo as the luciferase to detect ATP levels. In brief, the luciferase in the buffer catalyzes the oxidation of luciferin to oxyluciferin and light which is dependent on ATP. […] DMSO and wells with media alone were used as positive and negative controls, respectively. Inactivity to this assay is the desirable outcome. NIH Molecular Libraries Probe Production Network [MLPCN] NIH Chemical Genomics Center [NCGC] MLPCN Grant: R03 MH092164 Assay Provider: Kyungjae Myung, NHGRI, NIH
ELG1-luc HEK293T cells will be seeded in 1536-well plates at a density of 2,000 cells/well. Approximately 5 hours after plating, compounds will be added to the plate by pin tool transfer and 5-fluorouridine will be added by FRD dispenser (final concentration of 5-fluorouridine =10 µM). 16 hours following the addition of the compounds, cell viability will be measured using CellTiter Glo.

Row | SMILES | outcome
1 | Fc1cc(Nc2nc(-c3ccncc3)nc3ccccc23)ccc1-c1ccncc1 | inactive
2 | Fc1cc(-c2nc(Nc3ccc(F)c(F)c3)c3ccccc3n2)ccn1 | inactive
3 | Cc1nc2ccc(Nc3nc(-c4ccncc4)nc4ccccc34)cc2s1 | inactive
4 | COc1cc(Nc2nc(-c3ccncc3)nc3ccccc23)ccc1NS(C)(=O)=O | inactive
5 | N#Cc1cnccc1-c1nc(Nc2ccc(F)c(F)c2)c2ccccc2n1 | inactive
6 | Fc1ccc(-c2ccc(Nc3nc(-c4ccncc4)nc4ccccc34)cc2F)c(F)c1 | inactive
7 | COc1ccc(Nc2nc(-c3ccncc3)nc3ccccc23)cc1F | inactive
8 | Fc1cc(Nc2nc(-c3ccncc3)nc3ccccc23)ccc1-c1ccc(F)c(F)c1F | inactive
9 | Fc1cccc(Nc2nc(-c3ccncc3)nc3ccccc23)c1 | inactive
10 | COc1cc(Nc2nc(-c3ccncc3)nc3ccccc23)ccc1Cl | inactive
11 | Fc1cc(Nc2nc(-c3ccncc3)nc3ccccc23)ccc1N1CCNCC1 | inactive
12 | Fc1ccc(Nc2nc(-c3ccnc(N4CCCCC4)c3)nc3ccccc23)cc1F | inactive
13 | COc1ccc(-n2c(C)c(C(C)=O)c3cc(O)ccc32)cc1 | inactive
14 | CN1CCN(c2ccc(Nc3nc(-c4ccncc4)nc4ccccc34)cc2F)CC1 | inactive
15 | Fc1cc(Nc2nc(-c3ccncc3)nc3ccccc23)ccc1C(F)(F)F | inactive
16 | Fc1ccc(Nc2nc(-c3ccncc3)nc3ccccc23)cc1F | inactive
17 | Nc1cc(-c2nc(Nc3ccc(F)c(F)c3)c3ccccc3n2)ccn1 | inactive
18 | Fc1ccc(-c2ccc(Nc3nc(-c4ccncc4)nc4ccccc34)cc2F)cc1 | inactive
19 | COc1ccc(-c2ccc(Nc3nc(-c4ccncc4)nc4ccccc34)cc2F)cc1F | inactive
20 | Fc1ccc(-c2ccc(Nc3nc(-c4ccncc4)nc4ccccc34)cc2F)c(Cl)c1 | inactive

Row | SMILES | outcome
21 | Fc1cc(Nc2nc(-c3ccncc3)nc3ccccc23)ccc1OC(F)(F)F | inactive
22 | Fc1cc(Nc2nc(-c3ccncc3)nc3ccccc23)ccc1-c1cccc(C(F)(F)F)c1 | inactive
23 | Fc1ccc(Nc2nc(-c3ccncc3F)nc3ccccc23)cc1F | inactive
24 | Fc1cc(Nc2nc(-c3ccncc3)nc3ccccc23)ccc1-c1cc(F)c(F)c(F)c1 | inactive
25 | COc1ccc(-n2c(C)c(C(C)=O)c3ccccc32)cc1 | inactive
26 | N#Cc1cc(-c2nc(Nc3ccc(F)c(F)c3)c3ccccc3n2)ccn1 | inactive
27 | Fc1ccccc1-c1ccc(Nc2nc(-c3ccncc3)nc3ccccc23)cc1F | inactive
28 | COc1cc(-c2nc(Nc3ccc(F)c(F)c3)c3ccccc3n2)cc(OC)n1 | inactive
29 | COc1ccc(-c2nc(Nc3ccc(F)c(F)c3)c3ccccc3n2)cc1 | inactive
30 | COc1nccc(-c2nc(Nc3ccc(F)c(F)c3)c3ccccc3n2)c1Cl | inactive
31 | Fc1cc(Nc2nc(-c3ccncc3)nc3ccccc23)ccc1OCC(F)(F)F | inactive
32 | Fc1ccc(Nc2nc(-c3ccnc(C(F)(F)F)c3)nc3ccccc23)cc1F | inactive
33 | Cc1cc(-c2nc(Nc3ccc(F)c(F)c3)c3ccccc3n2)ccn1 | inactive
34 | Fc1cc(Nc2nc(-c3ccncc3)nc3ccccc23)ccc1-n1cncn1 | inactive
35 | COC(=O)c1ccc(Nc2nc(-c3ccncc3)nc3ccccc23)cc1OC | inactive
36 | Fc1cc(Nc2nc(-c3ccncc3)nc3ccccc23)ccc1-c1ccc2[nH]ncc2c1 | inactive
37 | Fc1cc(Nc2nc(-c3ccncc3)nc3ccccc23)ccc1-c1cccnc1 | inactive
38 | COc1cc(Nc2nc(-c3ccncc3)nc3ccccc23)ccc1F | inactive
39 | COc1cc(Nc2nc(-c3ccncc3)nc3ccccc23)ccc1N1CCN(C)CC1 | inactive
40 | Cc1noc(C)c1-c1ccc(Nc2nc(-c3ccncc3)nc3ccccc23)cc1F | inactive
